Screening data as filed in PubChem BioAssay.
Jurkat NFkB inh = lowers PMA/ionomycin-induced NF-kB signal in Jurkat cells. PMA/ionomycin-induced NF-kB luciferase reporter, luminescence. inhibition, % at 4 µM. 330,000 compounds, 0.53% hits; in the data active means inhibition above about 50%
Beta cell apopt = beta cell apoptosis inhibition. INS-1E cytokine-induced death, ATP luminescence, 48 h; percent of positive-control rescue, neutral wells zero. protection from apoptosis, % (test concentration not listed). 300,000 compounds, 0.8% hits;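 active means Every replicate reaches about 75%, or at least half do and their mean reaches it too, limit read from the data; inconclusive means At least half of replicates reach the limit but their mean does not; inactive means Under half of replicates reach the limit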;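 further: 0% = cytokine-treated negative control wells and 100% = positive control rescue; higher means more ATP so stronger rescue from cytokine killing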
Calb FLC = C. albicans growth modulation with fluconazole; C. albicans CaCi-2 (fluconazole-resistant clinical isolate) + fluconazole, Alamar Blue growth, 48 h; growth inhibition, % (no concentration beside the values); 300,000 compounds, 0.57% hits;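 active means growth inhibition above about 58% in most replicates, limit read from the data, passing the limit was not always enough; inconclusive means exactly half the replicates above a set limit; inactive means most replicates below a set limit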;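 further: all wells also contain fluconazole at 8 µg/ml as a sub-toxic cotreatment; 0% = median of DMSO wells and 100% = median of geldanamycin control wells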
697 NFkB inh = lowers PMA/ionomycin-induced NF-kB signal in 697 B cells; 697 B-cell NF-kB luciferase reporter, 16 h; inhibition, % at 4 µM; 330,000 compounds, 0.33% hits; in the data active means inhibition above about 35%
Shn3 inh set2 = Schnurri-3 reporter inhibition in Clone20 osteoblasts. Clone20 osteoblast Shn3 3'UTR firefly luciferase, 24 h. 360,000 compounds, 0.52% hits. inhibition, % at 12.5 µM;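 active means mean inhibition of at least 75% with every replicate also reaching 75%; inconclusive means mean inhibition at least 75% but some replicate below; inactive means mean inhibition below 75%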;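 further: 0% = median of neutral control wells and 100% = pilot-screen positive control compound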
* hit, by the source's call; ? = inconclusive; / = no result given. In the library only some 2% were active in any assay of this set; here they are far more common.

SMILES	Jurkat NFkB inh	Beta cell apopt	Calb FLC	697 NFkB inh	Shn3 inh set2
O=C(NCc1nc2ccccc2[nH]1)C1=C[C@@H](C2CCCCC2)C[C@@H](OCc2ccc(CO)cc2)O1	12	106*	31	-16	5
CC1(C2CC2)NC(=O)N(CC(=O)Nc2ccc(Cl)c([N+](=O)[O-])c2)C1=O (configuration not stated)	-8	-4	/	8	4
O=C(NC(=S)NNC(=O)c1ccccc1O)c1ccco1	/	0	41	/	-9
O=C(CN1C(=O)CCC1=O)c1ccc(-c2ccccc2)cc1	-9	1	0	-27	-25
Cc1ccc(-c2nc(NC(=O)c3nn(C)cc3[N+](=O)[O-])sc2C)cc1C	24	107*	3	-37	93*
Cc1ccc(-c2[nH]ncc2/C=N/n2c(COc3ccccc3C)nc3ccccc3c2=O)cc1	4	93*	-20	14	4
CCN(CC)c1ccc(/C=N/NC(=O)CCC(=O)NCc2ccccc2)c(O)c1	13	98*	-1	-49	74
CN=C1c2cc3cc(OC)ccc3n2CCN1Cc1ccccc1	/	/	2	/	90*
CCS(=O)(=O)c1ccc(O)c(NC(=O)c2cc(OC)c(OC)c(OC)c2)c1	-3	0	-6	28	-3
Cc1ccc(C(=O)c2coc3c2C(=O)C(=O)c2ccccc2-3)cc1	-61	1	80*	-58	-34
CCN(CC)c1ccc(/C=N/NC(=O)CNC(=O)C2COc3ccccc3O2)c(O)c1 (configuration not stated)	36	99*	89*	-10	90*
Oc1[nH]c2c(Cl)cc(Cl)cc2c1N=NC(=S)NCC1CCCO1 (configuration not stated)	12	52	97*	-6	85
CC(=O)CSc1nnc(-c2ccco2)n1-c1ccccc1	8	-1	-1	2	-21
Cc1cccn2c(Nc3ccccc3)c(-c3ccccn3)nc12	4	78*	-8	-13	20
Cn1cnc([N+](=O)[O-])c1S(=O)(=O)Nc1ccccc1	/	/	/	/	-16
S=C(NCc1ccco1)Nc1ccc(Cl)cn1	4	-8	-2	-27	-4
O=C1C(Nc2ccccc2)=C(N2CCCCC2)C(=O)c2ccccc21	-8	83*	8	12	6
CC1CC(C)(C)CC2(C1)NC(=O)N(CC(=O)N1CCN(Cc3ccc(C#N)cc3)CC1)C2=O (configuration not stated)	17	/	/	-21	86*
COc1ccc(-c2nc3ccc(Cl)cn3c2Cc2cccc(Cl)c2)cc1OC	/	/	/	/	-1
CC(C)(C)c1cc[n+](C2=C([O-])c3ccccc3C(=O)/C2=N\S(=O)(=O)c2ccccc2)cc1	13	82*	7	-8	-9
CC(C)(C)Cc1c(-c2ccc(F)cc2)nc2ccc(Br)cn12	/	/	/	/	34
Cc1cc(SCC(=O)N/N=C/c2ccc(O)cc2O)nc2ccccc12	7	37	8	-56	92*
Cc1cc2oc(=O)cc(CN3CCN(c4ccccc4)CC3)c2cc1Cl	/	/	/	/	3
Cc1ccc2nc(-c3ccc(NC(=S)NC4CC(C)(C)NC(C)(C)C4)cc3)sc2c1	-63	0	74*	-134	-71
CC(=O)Nc1c(Br)cc2c(c1Br)C(=O)c1ccccc1-2	/	/	/	/	0
SMILES	Jurkat NFkB inh	Beta cell apopt	Calb FLC	697 NFkB inh	Shn3 inh set2
CC1(C)CC(N2CCN(Cc3ccccc3)CC2)=CC(=[N+]2CCCCC2)C1	47	109*	83*	-15	82
O=C(Nc1ccccc1)Nc1cc(Cl)cc(Cl)c1	-9	70	-16	14	67
COc1ccc(OCCN2C(=O)c3cccc(N)c3C2=O)cc1	-23	-1	5	-26	-8
Cc1ccc(C)c(S(=O)(=O)Nc2ccc(O)c3ccccc23)c1	-8	99*	5	-2	-28
CC(C)C(=O)NC(c1cccs1)c1cc([N+](=O)[O-])c2cccnc2c1O (configuration not stated)	-5	97*	90*	-6	8
CCNC(=O)COc1cccc2ccccc12	9	1	-11	13	4
Cc1cccc(C)c1OCC(=O)N(Cc1ccc(Cl)cc1)C1CCS(=O)(=O)C1 (configuration not stated)	6	-2	21	-12	-21
CC1=[N+](C)c2c(ccc3cccnc23)C1(C)C	/	/	/	/	93*
CC(=NNC(=S)N1CC2CCC(CC2)C1)c1ccccn1	/	/	/	/	86*
COc1ccc(Cn2cc3c(-c4ccc(F)cc4)nnc-3c3cc(OC)c(OC)cc32)cc1	7	100*	/	11	-4
COc1ccc(C(=O)NNC(=S)NC(=O)c2cccc([N+](=O)[O-])c2)cc1	-14	14	81*	-13	/
c1ccc(CN2CC[C@@H](Nc3nccn4ccnc34)C2)cc1	/	/	/	/	-8
O=S(=O)(Cc1ccccc1)NCc1cccnc1	20	8	7	18	-19
O=C(N/N=C/c1cccc(F)c1)c1c(O)c2ccccc2[nH]c1=O	/	101*	23	/	56
Cc1nc2cc(NCc3ccc(Cl)cc3)ccc2n1C	-133	/	-10	-202	-27
CCN1C(=O)[C@H]2[C@@H](c3ccc(-c4ccc(OC)cc4)cc3)N3CCC[C@@]3(C(=O)OC)[C@H]2C1=O	10	-8	11	16	90*
Cc1cccc(CS(=O)(=O)c2nnc([C@H](Cc3ccccc3)NC(=O)OC(C)(C)C)o2)c1	24	53	-16	-4	97*
C(#Cc1ccccc1)C[N+]1(CC#Cc2cccc3ccccc23)CCCC1	24	77*	90*	-15	84
COc1ccc(C(NC(C)=O)c2cc(Cl)c3cccnc3c2O)cc1OC (configuration not stated)	4	95*	-27	-20	89*
CC(=O)Nc1ccc(S(=O)(=O)N2CCCC(C(=O)O)C2)cc1 (configuration not stated)	-12	-5	-2	-9	-2
CCc1cc(C(=O)NNC(=S)Nc2cccc(C)c2)cs1	-71	-1	?	-57	-78
O=C(c1cc(-c2ccc(F)cc2)on1)N1CCCCCC1	-132	-3	-11	-162	-131
Cc1oc(C(C)(C)C)cc1C(=O)NCc1ccc2c(c1)OCO2	-7	-7	-2	-3	22
Oc1cc(NCc2ccc(F)cc2)cc2cccnc12	3	4	/	2	52
C/C(=N\NC(=O)c1ccc(NS(=O)(=O)c2cccs2)cc1)c1ccccn1	12	86*	-13	14	/
